# PG9 Ab binder: binds the HIV-1 gp120 antibody PG9. TR-FRET gp120-PG9 antibody binding. inhibition, % at 6.7 µM. actives 0.43% (n = 360,000); in the data active = inhibition above about 8.5%
# RAM network inh: blocks the yeast RAM network. S. cerevisiae dse1pr::URA3 reporter, 5-FOA growth OD615, 2 d; analog-sensitive cbk1-as2 kinase mutant strain. inhibition, % at 50 µM. actives 1.8% (n = 190,000). AID 868;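 active = inhibition above a set limit, 3 SD over mean compound inhibition, cut at about 8.4% in these data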;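 note: 0% = DMSO-only wells with no growth and 100% = 10 µM 1-NA-PP1 full growth; inhibition rescues growth on 5-FOA so higher OD means more RAM inhibition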
# EP2 antag: blocks the human prostaglandin E2 receptor EP2; AID 1422; C6 glioma cells expressing human EP2, cAMP TR-FRET; cells stimulated with saturating PGE2; P43116; inhibition, % at 25 µM; actives 0.52% (n = 260,000);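 active = percent inhibition above 40 after rounding to a whole number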;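 note: rat C6 glioma host cells with rolipram phosphodiesterase inhibitor present; the protocol text gives 20 µM as final concentration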
# Rev-erbA mod: Rev-erb alpha (human) modulation; activity, % at 10 µM; Rev-erbα–FITC-DNA binding, fluorescence polarization, 90 min; P20393; AID 1259318; actives 0.79% (n = 370,000);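 active = activity above about 14%, limit read from the data; passing the limit was not always enough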;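 note: 0% = DMSO wells with 35 nM protein and 100% = DMSO wells with 750 nM protein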
# Target sequence (P20393 whole entry, looked up): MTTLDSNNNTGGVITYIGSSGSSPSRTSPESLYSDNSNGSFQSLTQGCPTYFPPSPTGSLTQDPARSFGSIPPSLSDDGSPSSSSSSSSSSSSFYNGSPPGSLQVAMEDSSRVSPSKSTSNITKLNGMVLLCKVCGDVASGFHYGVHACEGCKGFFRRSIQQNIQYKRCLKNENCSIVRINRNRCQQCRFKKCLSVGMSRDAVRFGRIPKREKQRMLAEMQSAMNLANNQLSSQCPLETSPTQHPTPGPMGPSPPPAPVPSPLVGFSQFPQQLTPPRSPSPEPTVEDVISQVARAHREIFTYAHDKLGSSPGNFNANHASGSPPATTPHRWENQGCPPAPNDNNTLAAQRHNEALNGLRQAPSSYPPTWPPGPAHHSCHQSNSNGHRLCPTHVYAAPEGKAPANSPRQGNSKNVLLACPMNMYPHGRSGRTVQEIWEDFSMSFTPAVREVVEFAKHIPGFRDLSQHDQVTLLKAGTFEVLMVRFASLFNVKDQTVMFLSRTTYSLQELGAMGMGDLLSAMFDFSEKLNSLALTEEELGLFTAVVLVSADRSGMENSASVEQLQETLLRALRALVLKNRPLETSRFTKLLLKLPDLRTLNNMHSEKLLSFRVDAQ
# EP2 mod: modulators of human EP2 prostaglandin E2 receptor | EP2-expressing cells, cAMP HTRF FRET, PGE2 co-stimulation | induction, % at 25 µM | actives 0.83% (n = 260,000) | AID 940;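 active = compounds whose cAMP rise, as percent of the full-agonist control response, exceeds 60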;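 note: rat C6 glioma line stably carrying human EP2 under a CMV promoter; the protocol text gives 20 µM as final concentration; 100% = response of wells given 1 µM PGE2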
# SKN-1 inh: inhibitors of C. elegans SKN-1 | C. elegans VP596 Pgst-4::GFP/RFP ratio, acrylamide-induced, 24 h | inhibition, % at 21.8 µM | actives 0.49% (n = 360,000) | AID 624304;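 active = interference check ratio from 0.5 to 1.5 plus GFP to RFP signal ratio inhibition reaching or exceeding a fixed threshold, cut at about 30% in these data, passing the limit was not always enough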
# An asterisk follows results filed as active; . = no result given. A selection: hits, their analogues and other compounds. The true share with any hit is near 2.9%.
SMILES,PG9 Ab binder,RAM network inh,EP2 antag,Rev-erbA mod,EP2 mod,SKN-1 inh
COc1ccc(-c2nnc3c4nnn(Cc5ccccc5Cl)c4ncn23)cc1,.,.,.,.,-72.2,.
COc1ccc(CC(=O)Nc2cc(C)on2)cc1,0.6,-0.5,8.1,-3.1,-3.1,-0.7
Cn1c(NC(=O)c2cccnc2)nc2ccccc21,-0.9,2.0,51.5*,4.4,16.6,8.4
CCOc1ccccc1C(=O)Nc1nc(C(C)(C)C)cs1,.,.,10.7,.,-19.8,.
O=c1oc2c3c4c(cc2s1)CCCN4CCC3,-0.3,0.3,3.5,-21.3,73.4*,6.2
CCOc1ccccc1NC(=O)c1sc(NC(=O)c2ccco2)c(C(=O)OC)c1C,.,.,11.5,.,-13.2,.
CC(=O)NC(Cc1ccc(F)cc1)C(=O)N1CCN(C(=O)NCc2ccccc2)CC1 (configuration not stated),0.2,2.3,6.3,3.9,36.5,49.3*
COc1cccc(-n2c(CCn3nc(C)c([N+](=O)[O-])c3C)n[nH]c2=S)c1,-0.2,-1.0,1.7,-1.5,31.9,-4.6
C=CCOc1ccc(/C=C2\C(=N)N3N=C(S(=O)(=O)CC)SC3=NC2=O)cc1OC,-1.1,9.6*,4.3,-0.9,21.2,19.2
CC1CN(c2ncnc3c2oc2ccccc23)CC(C)O1 (configuration not stated),1.2,2.1,16.0,-0.6,16.5,17.4
CCOc1ccc(C(=O)Nc2ccc(Cl)cn2)cc1Cl,0.3,8.7*,7.7,3.5,-6.9,17.8
Cc1ccc2c(c1)N(CC(=O)OC(CC(C)C)C(=O)NC1CCCC1)C(=O)CO2 (configuration not stated),0.2,8.7*,5.4,-5.3,28.6,-2.6
Cn1c(=O)[nH]c(=O)c2c1nc(NC1CCCCC1)n2Cc1ccccc1,-0.8,-0.7,9.4,-2.4,61.0*,-7.2
COC(=O)CCCCC1SCC(NC(=O)c2ccccc2)C1OC(C)=O (configuration not stated),0.4,9.2*,4.4,0.0,-6.0,-7.7
c1ccc(-c2noc(-c3ccc4ccccc4c3)n2)nc1,.,3.4,5.9,.,3.1,42.5*
CCCCSc1nc(N)c(C#N)c(-c2cccs2)c1C#N,2.6,3.0,21.4,1.7,.,17.5
CCOc1ccc2[nH]c(=O)c(CN(C3CCCC3)C(c3nnnn3CC3CCCO3)C(C)C)cc2c1 (configuration not stated),.,.,10.5,.,27.7,.
Cc1[nH]n(C(N)=S)c(=O)c1C(c1ccccc1)C(C#N)C#N (configuration not stated),-2.5,-1.4,19.8,-6.4,7.5,-4.1
Cn1c(=O)c2c(nc(SCc3ccccc3)n2Cc2ccc(Cl)cc2)n(C)c1=O,0.7,8.9*,5.2,0.7,58.6,17.3
Brc1ccccc1-c1nnc(SCc2nc3ccccc3s2)o1,-1.4,8.6*,14.8,4.6,-68.6,32.9
COC(=O)CSC1=NS(=O)(=O)c2ccccc21,.,-1.1,114.2*,.,-15.6,-10.0
CSc1nc(SCC(=O)O)c2sc3nc(-c4ccccc4)c4c(c3c2n1)CCC4,1.4,.,9.9,-10.7,61.2*,-5.6
CC1=C(C(=O)Nc2ccccc2)C(c2ccco2)C(C#N)=C(SCC(=O)Nc2cccc(C)c2C)N1 (configuration not stated),-0.4,1.4,14.0,4.5,-1.3,-0.8
COc1ccc2nc(-c3ccc(NC(C)=O)cc3)[nH]c2c1,.,.,3.8,.,-50.2,.
Cc1ccc(CN2C(=O)C3CCCN3c3ccc(C#N)cc32)cc1 (configuration not stated),.,2.1,6.5,.,12.3,.
SMILES,PG9 Ab binder,RAM network inh,EP2 antag,Rev-erbA mod,EP2 mod,SKN-1 inh
Cc1cc(-c2cc(N)c(=O)n(C(C)C(=O)NCCc3ccccc3F)n2)c(C)o1 (configuration not stated),.,.,6.5,.,-153.3,.
COC(=O)c1c(NC(=O)CSc2nnc3c(n2)[nH]c2ccc(OC)cc23)sc(C)c1C,.,.,6.1,.,-117.7,.
COc1ccc(-n2c(SCC(=O)Nc3ccccc3OC)nnc2-c2cccc(C)c2)cc1,.,.,10.3,.,27.4,.
CC(C)(C)NC(=O)CN(C(=O)CCN1CCCc2ccccc21)C(C)(C)C,-2.0,-0.1,8.0,-1.4,27.2,39.8*
CC1CCc2c(sc3ncnc(SCC(=O)N4CCCCCC4)c23)C1 (configuration not stated),.,.,7.3,.,7.4,.
O=C(Nc1ccccc1)c1cnc[nH]1,3.4,2.8,.,1.0,49.8,31.1*
COC(=O)[C@H](Cc1ccccc1)NC(=O)O[C@H]1C(=O)c2ccc(OC)cc2O[C@@H]1c1ccc2c(c1)OCO2,.,3.9,50.9*,.,0.1,.
CCOC(=O)C1=C(N)N2C(=O)C(C)SC2=C(C(=O)OCC)C1c1ccccc1 (configuration not stated),-2.0,0.6,8.6,-6.8,62.3*,-2.0
CSc1nc(-c2ccco2)nn1C(=O)c1ccc(C)cc1,-0.7,0.6,5.0,-6.4,57.9,36.1*
CCOC(=O)c1sc(NC(=O)c2ccc(S(=O)(=O)N3CCCCC3)cc2)nc1-c1ccccc1,1.3,3.7,9.1,15.6,-1.9,4.1
O=C(NCC1CCCCC1)C1CCN(S(=O)(=O)c2ccc(Cl)cc2)CC1,.,.,13.6,.,-8.3,.
COc1ccc(OC)c(NC(=O)CSc2nc(N)cc(N)n2)c1,.,.,8.1,.,-30.3,.
CN=c1scc(-c2cccs2)n1/N=C/c1ccc(O)c(O)c1O,-2.9,0.3,10.3,0.2,-2.1,2.3
CCc1nc(NC2CCCCC2)c(C#N)c2c1COC(C)(C)C2,-2.5,4.6,7.5,3.4,62.2*,6.9
O=C(CCN1CCN(S(=O)(=O)c2ccc(Cl)cc2)CC1)Nc1ccc(F)cc1,-0.8,.,.,0.6,.,46.2*
CCOc1cc(/C=N/NC(N)=S)cc(Br)c1OCc1ccccc1C,.,2.6,8.0,.,62.6*,-1.8
Cc1cc(C)c(NC(=O)Nc2ccccc2)c(C)n1,-1.4,.,.,1.8,.,-17.8
CCCCn1c(Nc2ccccc2)nc2ccccc21,-1.1,1.5,5.9,9.6,16.4,25.8
c1ccc(N(c2ccccc2)c2nc(-n3ccnc3)nc(-n3ccnc3)n2)cc1,0.8,0.8,66.8*,8.2,-45.9,15.8
COc1cc(S(=O)(=O)N(CCc2ccccc2)Cc2cccs2)ccc1-n1cnnn1,2.8,9.1*,8.2,-4.8,33.1,21.4
Cc1cc(Cl)ccc1N=C1N=C(N)c2ccccc21,-1.2,8.9*,6.5,-4.7,6.7,12.8
O=C1/C(=C\c2ccc(C(F)(F)F)cc2)CSc2sccc21,-1.1,.,9.8,1.0,-6.5,36.5*
COc1ccc2c(c1)OC/C(=C/c1cccs1)C2=O,-3.6,1.6,8.3,-0.7,-2.2,53.6*
